Screens: PubChem BioAssay, Sanford-Burnham Center for Chemical Genomics
Sampled rows, rich in hits. Any-hit rate of the full collection: about 3%.
SENP6 block – inhibitors of human SENP6 protease. Q9GZR1. Recombinant SENP6 catalytic domain, aminoluciferin luminescence. inhibition, % at 10 µM. 330,000 compounds, 1.8% hits. AID 2599;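 active = inhibition above about 50% at the single tested dose, limit read from the data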;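 also: plate controls were DMSO wells with enzyme for no effect and DMSO wells lacking enzyme for full effect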
TRAIL sens C8 – sensitizes caspase-8 expressing cells to TRAIL; 360,000 compounds, 1% hits; inhibition (viability loss, TRAIL sensitization), % at 10 µM; NB7+C8 cells + TRAIL, ATPlite viability luminescence;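 active = compounds causing at least 50% loss of cell viability in the single-dose screen, relative to plate controls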
SENP8 block-1 – inhibitors of human SENP8 protease; Q96LD8; purified SENP8, Z-RLRGG-aminoluciferin cleavage, luminescence; inhibition, % at 10 µM; 330,000 compounds, 1.2% hits; in the data active = inhibition above about 50%
Target sequence (Q96LD8 whole entry, looked up): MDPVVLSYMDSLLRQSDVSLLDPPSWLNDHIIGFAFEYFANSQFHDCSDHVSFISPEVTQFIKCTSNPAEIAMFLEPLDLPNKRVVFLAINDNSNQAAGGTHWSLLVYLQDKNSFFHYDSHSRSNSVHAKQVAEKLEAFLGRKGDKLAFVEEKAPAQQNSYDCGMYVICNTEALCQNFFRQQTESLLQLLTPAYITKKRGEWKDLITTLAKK
SENP8 block-2 – inhibitors of human SENP8 protease | Q96LD8 | recombinant SENP8, Nedd8 substrate fluorescence | inhibition, % at 20 µM | 360,000 compounds, 0.64% hits; in the data active = inhibition mostly above about 40%, no sharp cut-off; inactive = mostly below about 27%
SENP7 inh – inhibitors of human SENP7 protease | 330,000 compounds, 1.5% hits | Q9BQF6 | inhibition, % at 5 µM | recombinant SENP7, Z-RLRGG-aminoluciferin luminescence, 40 min | AID 434973;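 active = inhibition above about 50% at the single test dose, limit read from the data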;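 also: plate controls were DMSO with enzyme for no effect and no enzyme buffer wells for full effect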
Target sequence (Q9BQF6 706-1050 limits assumed): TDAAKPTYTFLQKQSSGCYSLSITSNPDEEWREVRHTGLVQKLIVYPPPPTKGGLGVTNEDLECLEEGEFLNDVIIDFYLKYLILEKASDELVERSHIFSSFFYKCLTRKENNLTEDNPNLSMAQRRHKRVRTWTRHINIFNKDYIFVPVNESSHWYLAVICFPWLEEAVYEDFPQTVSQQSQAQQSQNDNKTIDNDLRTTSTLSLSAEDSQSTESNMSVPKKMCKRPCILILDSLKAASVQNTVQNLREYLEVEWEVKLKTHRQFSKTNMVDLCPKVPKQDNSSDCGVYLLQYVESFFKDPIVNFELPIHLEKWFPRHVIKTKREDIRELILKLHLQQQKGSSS
PPC-1+TRAIL kill – kills PPC-1 cancer cells in the presence of TRAIL. cell killing (% activity), % at 4 µM or 5 µM. PPC-1 cells + TRAIL, ATPLite viability luminescence. 220,000 compounds, 0.41% hits;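 active = cell killing above 50% in the first pass at 4 µM, then a duplicate retest at 5 µM averaging 50% or more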;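 also: plate controls were cells with TRAIL plus DMSO for no effect and medium-only wells lacking cells for full effect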
SENP8 inh conf – SENP8 (human) inhibition, single concentration confirmation | shares compounds with SENP8 block-2 | purified SENP8, Nedd8-AMC/pro-Nedd8 cleavage fluorescence, 30 min | 1,400 compounds, 15% hits | inhibition, % at 25 µM; in the data active = inhibition mostly above about 39%, no sharp cut-off; inactive = mostly below about 34%
Active calls of the source: *; i = inactive; nt = not tested or not shown.

SMILES | SENP6 block | TRAIL sens C8 | SENP8 block-1 | SENP8 block-2 | SENP7 inh | PPC-1+TRAIL kill | SENP8 inh conf
CCC[C@@H]1CCCC/C=C\CCCC(=O)OCCN1C(=O)OC(C)(C)C | 0 | -19 | 0 | 13 | 9 | nt | nt
COc1cccc(OCCNc2cc(N3CCCCC3)ccc2[N+](=O)[O-])c1 | -5 | 6 | -3 | 60* | -1 | -26 | 16
COc1ccc(Cl)cc1-c1nc(-c2ccc(Br)o2)no1 | -24 | 21 | -1 | -13 | 2 | 15 | nt
O=S1(=O)CC(N2CCCCC2)CN1Cc1cn(Cc2cccc(C(F)(F)F)c2)nn1 (centres undefined) | nt | 5 | nt | 7 | nt | nt | nt
c1ccc2[nH]c3cc4ncnc4cc3nc2c1 | 39 | -2 | 12 | 48* | 18 | 12 | 60*
C=CCNC(=O)N1C2=NC(C(=O)OC)=C(C(=O)OC)[C@@H]3N(Cc4ccccc4)c4ccccc4[C@]23C[C@H]1C(=O)OC | 11 | 2 | 10 | 16 | -2 | nt | nt
Cc1cc(=O)nc2c3ccccc3n(CC(=O)NC(C)c3ccc4c(c3)OCCO4)n12 (centres undefined) | -1 | -13 | 1 | -19 | 7 | nt | nt
Cc1ccc(-c2nc(CS(=O)CC(=O)NCCCc3ccccc3)c(C)o2)cc1 (centres undefined) | 6 | -19 | 3 | 14 | -1 | nt | nt
CCOc1ccccc1CN1CCNC(=O)C1CC(=O)NCc1cc(C)n(C)n1 (centres undefined) | 0 | -5 | 5 | -20 | -1 | nt | nt
O=C(Nc1ccc(N2CCN(Cc3ccccc3)CC2)cc1)c1cccnc1 | -30 | 1 | -1 | 45* | -5 | -3 | 18
CCNC(=O)C1(C)CCN(C(=O)c2c(-c3ccccc3)noc2C)C1 (centres undefined) | nt | -16 | nt | 14 | nt | nt | nt
CC(C)=CCC/C(C)=C/COc1c2occc2cc2ccc(=O)oc12 | -13 | -2 | -12 | 57* | -14 | nt | 7
Cc1cc(NS(=O)(=O)c2ccc3c(c2)OCCO3)no1 | -10 | -15 | -3 | 42* | 1 | 12 | 23
CSc1ccc(CNC(=O)C2(C)CCCN2CC(C)C)cc1 (centres undefined) | nt | -10 | nt | 9 | nt | nt | nt
Cc1cc(C)c(C#N)c(SCC(=O)c2ccccc2)n1 | -9 | 4 | -1 | 17 | 11 | 11 | nt
Cc1c(OCC(=O)C(C)(C)C)ccc2c3c(c(=O)oc12)CCCC3 | -12 | 8 | 12 | -132 | -8 | nt | nt
C=CCc1ccc(OC(=O)c2ccccc2)c(OC)c1 | -9 | 3 | -16 | 48* | -4 | 15 | 12
CC(C)[C@@H](C(=O)N[C@@H](C(=O)O)c1ccccc1)N1C(=O)N2CCc3c([nH]c4ccccc34)[C@@]2(C)C1=O | -15 | 1 | -10 | 44* | -4 | nt | 18
CCOC(=O)c1nnn(-c2ccc(OC)cc2)c1N | -7 | 13 | 3 | 25 | 7 | 15 | nt
Oc1sc(C=Nc2ccc(F)cc2)c2ccccc12 | -38 | -13 | 39 | -67 | 47 | -6 | nt
O=C(Nc1ccc(Cl)cc1)c1ccc(CN2CCc3ccccc3C2)cc1 | 14 | 29 | -2 | 47* | 11 | nt | 25
CC(C)C[C@H](NC(=O)c1[nH]cnc1C(=O)Nc1ccc(CNC(=O)OC(C)(C)C)cc1)C(=O)OCc1ccccc1 | -25 | 48 | -7 | 7 | -3 | -3 | nt
Nc1c(Br)cc(Br)c2c1[nH]c(=O)c1ccccc12 | nt | -9 | nt | 73* | nt | nt | 12
CCC(=O)NC(=S)Nc1ccc(NC(=O)c2ccc([N+](=O)[O-])cc2Cl)cc1 | 5 | -4 | 7 | 43* | 1 | -4 | 8
Cc1[nH][nH]c(=O)c1C(c1ccc(-c2cccc(Cl)c2)o1)c1c(C)[nH][nH]c1=O | 43 | -1 | 20 | 79* | 10 | -6 | 85*
SMILES | SENP6 block | TRAIL sens C8 | SENP8 block-1 | SENP8 block-2 | SENP7 inh | PPC-1+TRAIL kill | SENP8 inh conf
CC(=O)OCCNc1cc(SCc2ccco2)c2nonc2c1[N+](=O)[O-] | nt | 4 | nt | 76* | nt | 31 | 10
CC1(C)CC2(CCO1)C(Nc1ccccc1)=NC(=S)N2CC(N)=O (centres undefined) | -7 | -14 | 1 | 45* | -3 | 29 | 12
CC1(C)CC2CC(C)(CN2C(=O)COC(=O)c2ccc(NC(=O)CC#N)cc2)C1 (centres undefined) | -11 | 5 | 3 | -18 | -4 | nt | nt
O=C(NCc1ccc(Cl)cc1)c1ccc(CSc2nc3ccncc3[nH]2)cc1 | -20 | -2 | -4 | 2 | 4 | -7 | nt
CC1=CC(=C(C#N)c2nc3ccccc3s2)C=C(C)N1Cc1ccco1 | 38 | 1 | 16 | 59* | 2 | 1 | 18
COc1cnc(-c2ccccn2)nc1N(C)c1ccccc1 | 0 | 44 | -3 | 19 | 9 | nt | nt
COc1ccc(Nc2nc(=O)c3cc([N+](=O)[O-])ccc3s2)cc1 | nt | 10 | nt | 55* | nt | 18 | 22
Cc1[nH]c2ccccc2c1/C=N/NC(=O)c1cc(C(C)C)[nH]n1 | -19 | -12 | 5 | -63 | 0 | 4 | nt
C/C(=C\C(=O)c1ccc(C)o1)Nc1ccc2c(c1)OCO2 | -9 | 10 | -13 | 47* | -2 | 5 | 38
CC(C)[C@@H](C(=O)N[C@@H](CCc1ccc(O)cc1)C(=O)O)N(C)C(=O)[C@H](CO)NC(=O)[C@@H](O)[C@H](N)CCCCCCCCl | nt | 12 | nt | 55* | nt | nt | 17
CCN(CC)S(=O)(=O)c1ccc(NCC2COc3ccccc3O2)c([N+](=O)[O-])c1 (centres undefined) | -11 | 10 | 0 | 47* | 0 | 3 | 16
Cc1cc(Cl)ccc1NNC(N)=S | -13 | -7 | -8 | 61* | 14 | 27 | -8
O=C(COC(=O)c1ccc[nH]c1=O)NCCCc1ccccc1 | -5 | -12 | -1 | -79 | 2 | nt | nt
Cc1ccc(Nc2ncccc2C(=O)O)cc1C | 46 | -8 | 34 | 2 | 2 | -20 | nt
O=C1CN(c2ccc(Cl)cc2)C(=O)CN1NC(=S)Nc1ccc(Cl)cc1 | 13 | -9 | 2 | 43* | 6 | 3 | 12
COc1ccc(Br)c(C(=O)OCC(=O)N2CCC(Cc3ccccc3)CC2)c1 | -3 | 11 | -7 | 42* | -9 | nt | 7
CN(C)CCCN(C(=O)c1ccc2c(c1)OCCO2)c1nc2cc3c(cc2s1)OCO3 | -12 | 4 | 2 | 10 | 9 | nt | nt
O=C(Cc1ccc2c(c1)OCO2)NN=Cc1ccc([N+](=O)[O-])o1 | 3 | 14 | -14 | 39* | -1 | nt | 21
COC1CCC2(C)C(=CCC3C4CC(O)CC4(C)CCC32)C1 (centres undefined) | nt | -1 | nt | -4 | nt | nt | nt
CC(C)[C@@H](C(=O)NC1CC1)N1C(=O)N2CCc3c([nH]c4ccccc34)[C@@]2(C)C1=O | 0 | -9 | 1 | 51* | -2 | nt | 7
